Sampled rows, rich in hits. Any-hit rate of the full collection: about 27%.
Cav3 T inh – Cav3.2 calcium influx blockers – cell-based, Fluo-4 calcium fluorescence, FDSS, MLSMR library, primary screen; Cav3.2-expressing cells; stronger effect = lower value; B-score at 10 µM; 100,000 tested, 4% active; AID 449739, 2010; Voltage-dependent T-type calcium channel subunit alpha-1H (Homo sapiens), O95180;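 active = single-dose well whose peak fluorescence ratio is a statistical outlier from its plate by either plate-standardised score or position-corrected B-score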
CYP2C9 act – human CYP2C9 activators, primary screen, biochemical, luminescence; Cytochrome P450 2C9 (Homo sapiens), P11712; 96,000 tested, 1.4% active; recombinant CYP2C9, luciferin-H conversion; stronger effect = higher value; factor 1 = untreated enzyme, 0 = blocked; activation factor at 5 µM; AID 1024, 2008;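 active = activation factor of 2 or more for CYP2C9 at a 5 µM dose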
Target sequence (P11712 whole entry, looked up): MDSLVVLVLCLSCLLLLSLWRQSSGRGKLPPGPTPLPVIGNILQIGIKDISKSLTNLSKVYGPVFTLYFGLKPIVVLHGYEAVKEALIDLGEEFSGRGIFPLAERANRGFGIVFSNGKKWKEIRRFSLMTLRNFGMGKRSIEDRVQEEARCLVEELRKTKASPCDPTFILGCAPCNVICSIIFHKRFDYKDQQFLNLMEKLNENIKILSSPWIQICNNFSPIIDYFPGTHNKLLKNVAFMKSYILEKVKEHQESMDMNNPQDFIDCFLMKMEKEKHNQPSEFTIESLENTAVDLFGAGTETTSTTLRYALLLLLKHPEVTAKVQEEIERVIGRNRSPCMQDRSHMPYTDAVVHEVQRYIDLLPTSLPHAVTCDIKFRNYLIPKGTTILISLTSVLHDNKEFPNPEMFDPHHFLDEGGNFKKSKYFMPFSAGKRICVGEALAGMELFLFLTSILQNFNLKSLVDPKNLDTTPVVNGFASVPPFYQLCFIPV
CYP2C19 inhib – blockers of cytochrome P450 2C19 activity – biochemical, luminescence, ADME assay, primary screen | P33261 | CYP2C19 Supersomes, luciferin-H EGE luminescence, 30 min | inhibition, % at 5 µM | 96,000 tested, 21% active;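 active = CYP2C19 inhibition above a set limit at 5 µM in the primary screen, cut at about 50% in these data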
CYP2C9 inh – blockers of cytochrome P450 2C9 activity – biochemical, luminescence, ADME assay, primary screen | P11712 | CYP2C9 Supersomes, luciferin-H conversion | inhibition, % at 5 µM | 96,000 tested, 20% active | AID 777, 2007;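 active = blocking of liver enzyme CYP2C9 beyond about 50% at 5 µM, limit read from the data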
CYP2C19 act – human CYP2C19 activators, primary screen, biochemical, luminescence. Cytochrome P450 2C19 (Homo sapiens), P33261. recombinant CYP2C19, luciferin-H EGE luminescence; stronger effect = higher value; 0 = fully inhibited enzyme, 1 = untreated enzyme. activation factor at 5 µM. 96,000 tested, under 10 active;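 active = activation factor of at least 2 at 5 µM in the primary screen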
Of the large screens only hits and unclear results are named; the others gave an inactive call.

O=C(COC(=O)CC12CC3CC(CC(C3)C1)C2)Nc1ncc(Cl)cc1Cl	Cav3 T inh -5.87, CYP2C19 inhib 89.0, CYP2C9 inh 65.7
COc1ccccc1N1CCN(CCc2n[nH]c(=S)n2-c2ccccc2)CC1	none
O=C(O)C1CCCCN1S(=O)(=O)c1ccccc1 (stereo unspecified)	none
COc1ccc(CNC(=O)C2CCN(S(=O)(=O)c3ccc(-c4nn[nH]n4)cc3)CC2)cc1	CYP2C9 inh 65
c1ccc2c(c1)c1ccccc1n1c(-c3ccc4c(c3)OCO4)nnc21	none
Cn1nc(C(F)(F)F)c(/C=N/OC(=O)c2ccc(Cl)cc2)c1Cl	none
Cc1nnc(SCC2CCCO2)n1-c1ccccc1 (stereo unspecified)	none
COc1ccc(-c2ncncc2-c2csc(C)n2)c(O)c1OC	CYP2C19 inhib 63, CYP2C9 inh 52
CC1(C)CC(C(=O)Nc2nccs2)CCO1 (stereo unspecified)	none (no result: Cav3 T inh)
O=c1ccccn1Cc1c(F)cccc1Cl	CYP2C19 inhib 50
COc1ccc(-n2nc3c(c2NC(=O)c2c(F)cccc2Cl)CS(=O)C3)cc1 (stereo unspecified)	none
COc1ccc(/C=C/c2ccncc2)c2ccccc12	CYP2C19 inhib 88, CYP2C9 inh 54
CC(=O)C1=C(O)C(=O)N(CCC(=O)O)C1c1cccc(F)c1 (stereo unspecified)	none
CC1CCCN(C(=O)CCCn2c(=S)[nH]c3ccccc3c2=O)C1 (stereo unspecified)	CYP2C19 inhib 53, CYP2C9 inh 51
COc1ccc2nc(SCC(=O)Nc3c(C)cccc3C)[nH]c2c1	CYP2C19 inhib 51.8, CYP2C9 inh 83.7
COc1cccc(NC(=O)CC2COc3ccccc3O2)c1 (stereo unspecified)	none
C[C@H](NS(=O)(=O)c1ccccc1F)C(=O)OCC(=O)N1CCc2ccccc21	none
Cc1nn(Cc2nc(-c3cccs3)no2)c(C)c1Br	CYP2C19 inhib 75.1
c1ccc2c(c1)ncn2Cc1nnc2sc(-c3ccncc3)nn12	CYP2C19 inhib 78.5
O=C(Nc1cc(Cl)ccc1Cl)C1CC(=O)N(c2ccc(Br)cc2)C1 (stereo unspecified)	none
CCn1c(=O)n(CC(=O)NC2CCCC(C)C2C)c(=O)c2ccccc21 (stereo unspecified)	none (no result: Cav3 T inh)
CCCNC(=O)CSc1nc(-c2cccs2)cc(C(F)(F)F)n1	CYP2C19 inhib 68.3, CYP2C9 inh 77.4
CC(=O)NC1CCCN(O)C(=O)/C=C(\C)CCOC(=O)C(NC(C)=O)CCCN(O)C(=O)/C=C(\C)CCOC(=O)C(NC(C)=O)CCCN(O)C(=O)/C=C(\C)CCOC1=O (stereo unspecified)	none (no result: CYP2C9 act, CYP2C19 inhib, CYP2C9 inh, CYP2C19 act)
COc1ccc(CCNC(=O)c2c(-c3ccccc3)noc2C)cc1OC	CYP2C19 inhib 89.7, CYP2C9 inh 85.6
Cc1ccc(N(C(=O)C(F)(F)F)C(C(=O)NC2CCCCC2)c2cccs2)cc1 (stereo unspecified)	CYP2C9 inh 55.0
COC(=O)c1ccccc1NC(=S)NC(=O)CC(C)C	none
CC(C)(C)C(=O)N1CCN(c2ccc([N+](=O)[O-])cc2Cl)CC1	none (no result: CYP2C9 act, CYP2C19 inhib, CYP2C9 inh, CYP2C19 act)
Cc1ccc(C)c(N(C(=O)CS(=O)CC(=O)Nc2ccc3c(c2)OCO3)C(C)C(=O)NC2CCCC2)c1 (stereo unspecified)	none (no result: CYP2C9 act, CYP2C19 inhib, CYP2C9 inh, CYP2C19 act)
C=CCNc1nc(-c2ccc(Cl)cc2)cs1	none
COCC(=O)Nc1nc(-c2ccccc2)ns1	none (no result: CYP2C9 act, CYP2C19 inhib, CYP2C9 inh, CYP2C19 act)
CCc1cccc(CC)c1N(COC)C(=O)Cn1ccccc1=N	none
CCOC(=O)c1c(C)nc2sc(C(=O)Nc3ccccc3)c(N)c2c1-c1ccc(OC)cc1	CYP2C19 inhib 76, CYP2C9 inh 82
CCSC1=C(C#N)C(c2ccccc2Cl)CC(=O)N1 (stereo unspecified)	none
CC1CCCN(C(=O)CSc2nnc(-c3c[nH]c4ccccc34)o2)C1 (stereo unspecified)	CYP2C19 inhib 71
CCn1c(COc2cccc(OC)c2)nnc1SCC(=O)Nc1cccc(OC)c1	CYP2C19 inhib 82.4, CYP2C9 inh 63.7
Cc1ccc(S(=O)(=O)CCC(=O)OCC(=O)Nc2ncc(Cl)cc2Cl)cc1	none
COc1cccc(CNc2ccc3c(c2)CCC3)c1	none
COc1ccc(N2CCN(Cc3nc4c(c(=O)[nH]c(=O)n4C)n3CC(C)=O)CC2)cc1	none (no result: CYP2C9 act, CYP2C19 inhib, CYP2C9 inh, CYP2C19 act)
O=C(CSCc1nc2ccccc2[nH]1)Nc1ccc2ccccc2c1	CYP2C9 inh 58.3
Cc1ccc(/C(COc2ccccc2O)=N\O)cc1	CYP2C19 inhib 76
Cc1ccc(S(=O)(=O)NC2CCCC2)cc1C	none
C=CCN=C(NC#N)SCC(=O)NCc1ccccc1	CYP2C19 inhib 50.7
COc1ccc(C2c3c(oc4ccc(C)cc4c3=O)C(=O)N2c2cc(C)ccn2)cc1OC (stereo unspecified)	CYP2C9 inh 64
C=C(C)C(=O)OC1(C(F)(F)F)Oc2cc(C)ccc2NC1=O (stereo unspecified)	CYP2C19 inhib 63
CCCCCCC1CC(CSC(=N)N)OC1=O (stereo unspecified)	CYP2C19 inhib 79
CN1CC2=Cc3ccccc3OC23Oc2ccccc2C=C3C1	CYP2C19 inhib 54, CYP2C9 inh 58
CCOC(=O)C1=C(NC(=O)c2ccc(Br)o2)Nc2ccccc2N=C1	CYP2C9 inh 60
CCCCCCc1ccc(OCC(=O)OC)cc1OCC(=O)OC	none
COc1ccc(-c2nc(C#N)c(NCC3CCCO3)o2)cc1OC (stereo unspecified)	CYP2C19 inhib 67, CYP2C9 inh 71
COC(=O)C1=C(C)NC(=O)NC1c1ccc(OCC(=O)N2CCCCC2)cc1 (stereo unspecified)	none
CCOC(=O)Cn1c(S(=O)(=O)Cc2ccc(Cl)cc2)nc(-c2ccccc2)c1-c1ccccc1	Cav3 T inh -5.61, CYP2C9 inh 50.0
CCOC(=O)C1(S(=O)(=O)c2ccc(Cl)cc2)CCN(Cc2ccc(C)cc2)CC1	CYP2C19 inhib 91.5, CYP2C9 inh 99.4
O=S(=O)(c1ccc(OCC(O)CN2CCN(c3ccccc3O)CC2)cc1)N1CCOCC1 (stereo unspecified)	CYP2C9 inh 53.8
O=C(C1CCCN(S(=O)(=O)c2cccc3nsnc23)C1)N1CCc2ccccc21 (stereo unspecified)	CYP2C19 inhib 52.5, CYP2C9 inh 73.9 (no result: Cav3 T inh)
C/C=C/Cn1c(Br)nc2c1c(=O)n(C)c(=O)n2C	none
O=C(NC1CC2CCC1C2)C1CCN(S(=O)(=O)c2ccc(-c3nn[nH]n3)cc2)CC1 (stereo unspecified)	CYP2C9 inh 87
CCc1nnc(NC(=O)CSc2nnc(-c3ccoc3C)n2-c2cccc(C)c2)s1	CYP2C9 inh 54
COCCN(C(=O)CNC(=O)c1ccco1)C(C(=O)NC1CCCC1)c1cccs1 (stereo unspecified)	none (no result: CYP2C9 act, CYP2C19 inhib, CYP2C9 inh, CYP2C19 act)
CC(=O)c1cccc(NC(=O)N2CCC(c3nnc(SCC(N)=O)n3C)CC2)c1	none
COc1cccc(Nc2nc(-c3cccc(N4C(=O)c5ccccc5C4=O)c3)cs2)c1	CYP2C9 inh 62
CCc1nc2ccccc2c(C(=O)OCc2nnc(-c3ccccc3)o2)c1C	CYP2C19 inhib 67.8, CYP2C9 inh 60.8 (no result: Cav3 T inh)
Cc1ccc(N2CC(C(=O)NC3=NCCS3)CC2=O)cc1 (stereo unspecified)	none
CCCc1cc(N2CCCC(C(=O)NCC)C2)n2ncnc2n1 (stereo unspecified)	none
O=C1CN(C(=O)COC(=O)CCSc2ccccc2Cl)c2ccccc2N1	none
CCOC(=O)C1=C(C)NC(=O)NC1C (stereo unspecified)	none
CCOC(=O)CN(C(=O)CSc1nnc(CNc2ccc(C)cc2C)o1)c1ccccc1	none
COC(=O)Cc1[nH]nc2c1C1(C(=O)N(Cc3ccc(Cl)cc3)c3ccccc31)C(C#N)=C(N)O2 (stereo unspecified)	none
